# Read-outs that look alike come from different tables or passages of the source.
# Assays:
# SRPK2 = details: concentration: 1 μM, replicates: in singlicate; n = 1
# SRPK3 = details: concentration: 1 μM, replicates: in singlicate; n = 1
# STK16 = details: concentration: 1 μM, replicates: in singlicate; n = 1
# STK33 = details: concentration: 1 μM, replicates: in singlicate; n = 1
# STK35 = details: concentration: 1 μM, replicates: in singlicate; n = 1
# STK36 = details: concentration: 1 μM, replicates: in singlicate; n = 1
# STK39 = details: concentration: 1 μM, replicates: in singlicate; n = 1
# SYK = details: concentration: 1 μM, replicates: in singlicate; n = 1
# SgK110 = details: concentration: 1 μM, replicates: in singlicate; n = 1
# TAK1 = system: T1, TAK1; details: concentration: 1 μM, replicates: in singlicate; n = 1
# T1 construct: gene MAP3K7
# TAOK1 = details: concentration: 1 μM, replicates: in singlicate; n = 1
# TAOK2 = details: concentration: 1 μM, replicates: in singlicate; n = 1
# TAOK3 = details: concentration: 1 μM, replicates: in singlicate; n = 1
# TBK1 = details: concentration: 1 μM, replicates: in singlicate; n = 1
# TEC = details: concentration: 1 μM, replicates: in singlicate; n = 1
# TESK1 = details: concentration: 1 μM, replicates: in singlicate; n = 1
# TGFBR1 = details: n = 1
# TGFBR2 = details: concentration: 1 μM, replicates: in singlicate; n = 1
# TIE1 = details: concentration: 1 μM, replicates: in singlicate; n = 1
# TIE2 = system: T2, TIE2; details: concentration: 1 μM, replicates: in singlicate; n = 1
# T2 construct: gene TEK
# [1] = concentration: 1 μM, replicates: in singlicate
# 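Note: KINOMEscan kinase panel screen.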
smiles,measurement,setting,value
FC(F)(F)c1ccccc1-c1cc(-c2c[nH]nc2-c2ccccn2)ccn1 [GW679396],%Inh,SRPK2,0%
same,%Inh,SRPK3,0%
same,%Inh,STK16,20%
same,%Inh,STK33,0%
same,%Inh,STK35,0%
same,%Inh,STK36,29%
same,%Inh,STK39,7%
same,%Inh,SYK,25%
same,%Inh,SgK110,0%
same,%Inh,TAK1,4%
same,%Inh,TAOK1,0%
same,%Inh,TAOK2,0%
same,%Inh,TAOK3,0%
same,%Inh,TBK1,18%
same,%Inh,TEC,1%
same,%Inh,TESK1,14%
same,%Inh,TGFBR1; 1 µM,0%
same,%Inh,TGFBR2,10%
same,%Inh,TIE1,0%
same,%Inh,TIE2,7%
O=C(Nc1n[nH]c2nc(-c3cccs3)c(Br)cc12)C1CC1 [SB-735297],%Inh,SRPK2,0%
same,%Inh,SRPK3,8%
same,%Inh,STK16,0%
same,%Inh,STK33,0%
same,%Inh,STK35,0%
same,%Inh,STK36,12%
same,%Inh,STK39,7%
same,%Inh,SYK,10%
same,%Inh,SgK110,0%
same,%Inh,TAK1,6%
same,%Inh,TAOK1,10%
same,%Inh,TAOK2,0%
same,%Inh,TAOK3,0%
same,%Inh,TBK1,33%
same,%Inh,TEC,0%
same,%Inh,TESK1,19%
same,%Inh,TGFBR1; [1],0%
same,%Inh,TGFBR2,0%
same,%Inh,TIE1,0%
same,%Inh,TIE2,12%
COc1cccc(NC(=O)Nc2ccc(C)c(-c3ccc(C(=O)Nc4ccncc4)cc3)c2)c1 [GSK1398474],%Inh,SRPK2,0%
same,%Inh,SRPK3,27%
same,%Inh,STK16,11%
same,%Inh,STK33,0%
same,%Inh,STK35,0%
same,%Inh,STK36,51%
same,%Inh,STK39,33%
same,%Inh,SYK,40%
same,%Inh,SgK110,0%
same,%Inh,TAK1,0%
same,%Inh,TAOK1,0%
same,%Inh,TAOK2,0%
same,%Inh,TAOK3,4%
same,%Inh,TBK1,29%
same,%Inh,TEC,5%
same,%Inh,TESK1,19%
same,%Inh,TGFBR1; [1],0%
same,%Inh,TGFBR2,0%
same,%Inh,TIE1,0%
same,%Inh,TIE2,0%
Cn1cncc1C(=O)NC1CCN(c2ccnc(Nc3ccc(F)cc3)n2)C1 (stereo not shown) [GSK1379717],%Inh,SRPK2,0%
same,%Inh,SRPK3,0%
same,%Inh,STK16,17%
same,%Inh,STK33,0%
same,%Inh,STK35,0%
same,%Inh,STK36,0%
same,%Inh,STK39,0%
same,%Inh,SYK,5%
same,%Inh,SgK110,6%
same,%Inh,TAK1,0%
same,%Inh,TAOK1,0%
same,%Inh,TAOK2,0%
same,%Inh,TAOK3,0%
same,%Inh,TBK1,9%
same,%Inh,TEC,4%
same,%Inh,TESK1,98.9%
same,%Inh,TGFBR1; [1],26%
same,%Inh,TGFBR2,0%
same,%Inh,TIE1,0%
same,%Inh,TIE2,0%
CC(=O)c1c(C)c2cnc(Nc3ccn(C)n3)nc2n(C2CCCC2)c1=O,%Inh,SRPK2,0%
same,%Inh,SRPK3,0%
same,%Inh,STK16,55%
same,%Inh,STK33,0%
same,%Inh,STK35,5%
same,%Inh,STK36,0%
same,%Inh,STK39,0%
same,%Inh,SYK,0%
same,%Inh,SgK110,0%
same,%Inh,TAK1,11%
same,%Inh,TAOK1,0%
same,%Inh,TAOK2,0%
same,%Inh,TAOK3,0%
same,%Inh,TBK1,0%
same,%Inh,TEC,0%
same,%Inh,TESK1,4%
same,%Inh,TGFBR1; [1],0%
same,%Inh,TGFBR2,0%
same,%Inh,TIE1,0%
same,%Inh,TIE2,0%
Cc1c(Cn2c(C)c(C)n3c(=O)cc(N4CCOCC4)nc23)cccc1C(F)(F)F [GSK2328680],%Inh,SRPK2,45%
same,%Inh,SRPK3,2%
same,%Inh,STK16,0%
same,%Inh,STK33,65%
same,%Inh,STK35,0%
same,%Inh,STK36,0%
same,%Inh,STK39,0%
same,%Inh,SYK,32%
same,%Inh,SgK110,0%
same,%Inh,TAK1,0%
same,%Inh,TAOK1,0%
same,%Inh,TAOK2,0%
same,%Inh,TAOK3,0%
same,%Inh,TBK1,9%
same,%Inh,TEC,5%
same,%Inh,TESK1,22%
same,%Inh,TGFBR1; [1],9%
same,%Inh,TGFBR2,0%
same,%Inh,TIE1,54%
same,%Inh,TIE2,0%
COC(=O)c1cccc(NC(=O)NC2CCN(c3ccnc(Nc4ccc(F)cc4)n3)C2)c1 (stereo not shown) [GSK1379725],%Inh,SRPK2,0%
same,%Inh,SRPK3,0%
same,%Inh,STK16,0%
same,%Inh,STK33,0%
same,%Inh,STK35,0%
same,%Inh,STK36,0%
same,%Inh,STK39,1%
same,%Inh,SYK,17%
same,%Inh,SgK110,0%
same,%Inh,TAK1,0%
same,%Inh,TAOK1,0%
same,%Inh,TAOK2,0%
same,%Inh,TAOK3,0%
same,%Inh,TBK1,0%
same,%Inh,TEC,0%
same,%Inh,TESK1,15%
same,%Inh,TGFBR1; [1],0%
same,%Inh,TGFBR2,0%
same,%Inh,TIE1,0%
same,%Inh,TIE2,0%
COc1nccc(-c2c(-c3ccc(F)cc3)ncn2CCCN2CCOCC2)n1 [SB-282852],%Inh,SRPK2,26%
same,%Inh,SRPK3,23%
same,%Inh,STK16,9%
same,%Inh,STK33,0%
same,%Inh,STK35,0%
same,%Inh,STK36,0%
same,%Inh,STK39,6%
same,%Inh,SYK,0%
same,%Inh,SgK110,0%
same,%Inh,TAK1,43%
same,%Inh,TAOK1,0%
same,%Inh,TAOK2,0%
same,%Inh,TAOK3,0%
same,%Inh,TBK1,19%
same,%Inh,TEC,0%
same,%Inh,TESK1,8%
same,%Inh,TGFBR1; [1],20%
same,%Inh,TGFBR2,0%
same,%Inh,TIE1,0%
same,%Inh,TIE2,33%

# — article PMC5540273 (PLoS ONE, 2017)
